According to PubChem BioAssay (EPA / NIEHS):
The source made the active and inactive calls. How the source made its calls: active means hit-call score of the fitted dose curve at least 0.9, where 1 is the maximum; inactive means score below 0.9.

What was measured:
[1] = APR_HepG2_NuclearSize_72hr: Apredica 72-hour HepG2 Assay for Nuclear Size (AID 2282925); conditions: high-content imaging, actives raise or lower the signal
Procedure, shortened: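 HepG2 cells were exposed to compounds at ten concentrations from 0.39 to 200 uM (duplicate, 0.5% DMSO final) for 72 hr. After fixation in 3.7% formaldehyde, nuclei were stained with Hoechst 33342 (2 ug/mL) and imaged at 20x.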

[2] = ATG_CRE_CIS: Attagene CIS-FACTORIAL HepG2 Assay for human cAMP Responsive Element (CRE) binding protein 3 (AID 2282926); conditions: HepG2 CRE cis-reporter, Attagene multiplexed mRNA; actives raise or lower the signal
Procedure, shortened: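 HepG2 cells transiently transfected with cis-element-driven multiple reporter transcription units; CRE reporter mRNA measured 24 h after dosing by RT-PCR, 6-FAM labelling, HpaI digestion and capillary electrophoresis. Bidirectional fit versus DMSO baseline.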

[3] = molecular target: CCAAT/enhancer-binding protein beta (Homo sapiens) (UniProt P17676); assay: ATG_C_EBP_CIS: Attagene CIS-FACTORIAL HepG2 Assay for human CCAAT/Enhancer Binding Protein (C/EBP) beta (AID 2282927); conditions: HepG2 Attagene cis-factorial transcription factor reporter; actives raise or lower the signal
CCAAT/enhancer-binding protein beta (Homo sapiens), sequence (P17676 whole entry, looked up): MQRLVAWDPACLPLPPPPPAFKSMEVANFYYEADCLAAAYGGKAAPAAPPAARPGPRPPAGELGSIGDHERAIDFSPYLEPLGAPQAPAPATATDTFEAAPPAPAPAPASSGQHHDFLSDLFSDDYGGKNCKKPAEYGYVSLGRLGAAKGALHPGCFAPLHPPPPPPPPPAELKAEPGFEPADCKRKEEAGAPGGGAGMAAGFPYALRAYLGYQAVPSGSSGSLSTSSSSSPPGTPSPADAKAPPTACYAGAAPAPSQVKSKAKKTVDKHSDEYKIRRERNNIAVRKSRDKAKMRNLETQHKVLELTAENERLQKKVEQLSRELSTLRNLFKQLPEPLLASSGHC
Procedure, shortened: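 Following a 24 h incubation with test chemical, transfected HepG2 cells yielded RNA whose reporter transcripts were quantified by RT-PCR and fluorescent capillary electrophoresis, with DMSO serving as baseline for bidirectional fitting.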

[4] = ATG_CMV_CIS: Attagene CIS-FACTORIAL HepG2 Assay for human CMV (Internal Marker) (AID 2282928); conditions: HepG2 CMV promoter reporter, transcription factor profiling; actives raise or lower the signal;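 further: endpoint acts as a background internal control marker rather than a target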
Procedure, shortened: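 After transient transfection of HepG2 with reporter transcription units driven by cis-regulatory promoters, cells receive test chemical for 24 h. Labeled reporter amplicons, digested with HpaI, are sized and quantified by capillary electrophoresis against DMSO.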

[5] = ATG_DR4_LXR_CIS: Attagene CIS-FACTORIAL HepG2 Assay for human Liver X Receptor (LXR), DR4 submotif (AID 2282929); conditions: HepG2 Attagene DR4 cis-reporter, mRNA transcription; actives raise or lower the signal
Procedure, shortened: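 Transiently transfected HepG2 liver cells; cis-regulated reporters; 24 h dosing. RT-PCR plus CE read-out of reporter mRNA. DMSO baseline, bidirectional curve fitting.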

[6] = molecular target: Aryl hydrocarbon receptor (Homo sapiens) (UniProt P35869); assay: ATG_Ahr_CIS: Attagene CIS-FACTORIAL HepG2 Assay for human Aryl Hydrocarbon Receptor (Ahr) (AID 2282930); conditions: HepG2 AhR cis-factorial reporter transcription; actives raise or lower the signal
Aryl hydrocarbon receptor (Homo sapiens), sequence (P35869 whole entry, looked up): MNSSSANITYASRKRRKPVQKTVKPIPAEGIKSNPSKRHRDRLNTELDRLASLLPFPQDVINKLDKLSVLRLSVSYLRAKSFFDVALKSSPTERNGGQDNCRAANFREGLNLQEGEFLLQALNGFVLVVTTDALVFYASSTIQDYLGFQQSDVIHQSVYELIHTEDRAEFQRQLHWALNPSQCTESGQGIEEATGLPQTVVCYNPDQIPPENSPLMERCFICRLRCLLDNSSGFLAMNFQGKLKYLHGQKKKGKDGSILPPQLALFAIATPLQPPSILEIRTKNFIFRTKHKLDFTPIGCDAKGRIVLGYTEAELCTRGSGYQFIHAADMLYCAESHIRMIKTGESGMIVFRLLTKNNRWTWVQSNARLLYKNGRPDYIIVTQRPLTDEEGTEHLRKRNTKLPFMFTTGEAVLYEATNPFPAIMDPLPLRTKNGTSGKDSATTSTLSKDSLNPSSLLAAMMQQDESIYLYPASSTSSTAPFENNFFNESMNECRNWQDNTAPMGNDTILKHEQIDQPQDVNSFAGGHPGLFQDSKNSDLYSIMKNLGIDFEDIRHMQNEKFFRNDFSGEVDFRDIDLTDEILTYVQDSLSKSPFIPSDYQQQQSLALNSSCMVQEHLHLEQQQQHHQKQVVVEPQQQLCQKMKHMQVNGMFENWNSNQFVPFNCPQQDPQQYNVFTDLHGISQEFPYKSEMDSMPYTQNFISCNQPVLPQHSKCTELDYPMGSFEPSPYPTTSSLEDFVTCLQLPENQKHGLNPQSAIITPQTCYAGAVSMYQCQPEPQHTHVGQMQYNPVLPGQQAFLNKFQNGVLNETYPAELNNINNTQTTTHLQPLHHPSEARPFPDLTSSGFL
Procedure, shortened: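 Values derive from bidirectional fitting against DMSO negative control. Underlying signal: cis-element reporter mRNA in transiently transfected HepG2, harvested 24 h post-dose and measured by RT-PCR plus capillary electrophoresis.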

[7] = ATG_AP_1_CIS: Attagene CIS-FACTORIAL HepG2 Assay for human Activator Protein 1 (AP-1) (AID 2282931); conditions: HepG2 Attagene cis-factorial AP-1 reporter mRNA; actives raise or lower the signal
Procedure, shortened: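 We transfected HepG2 cells transiently with a set of cis-regulated reporter transcription units, dosed them for 24 h, and quantified reporter mRNA via RT-PCR and capillary electrophoresis, scoring gain or loss of signal relative to DMSO.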

[8] = ATG_AP_2_CIS: Attagene CIS-FACTORIAL HepG2 Assay for human Activator Protein 2 (AP-2) (AID 2282932); conditions: HepG2 AP-2 cis-reporter, Attagene transcription factor profiling; actives raise or lower the signal
Procedure, shortened: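 Bidirectional curve fitting against DMSO was applied to reporter mRNA signals from HepG2 cells 24 h after dosing. Cis-promoter reporter units, transiently transfected, were read by RT-PCR plus capillary electrophoresis.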

[9] = ATG_BRE_CIS: Attagene CIS-FACTORIAL HepG2 Assay for human Bone Morphogenetic Protein (BMP) Response Element (BRE) (AID 2282933); conditions: HepG2 BMP response element reporter, Attagene transcription factor profiling; actives raise or lower the signal
Procedure, shortened: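 Endogenous transcription factor activity read in transiently transfected HepG2 cells after 24 h chemical exposure. Bidirectional curve fitting against DMSO; readout is reporter transcript level by RT-PCR with capillary electrophoresis of labelled products.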

[10] = molecular target: Transcription factor E2F1 (Homo sapiens) (UniProt Q01094); assay: ATG_E2F_CIS: Attagene CIS-FACTORIAL HepG2 Assay for human E2F Transcription Factor 1 (AID 2282935); conditions: HepG2 Attagene cis-reporter, E2F reporter RNA transcripts; actives raise or lower the signal
Transcription factor E2F1 (Homo sapiens), sequence (Q01094 whole entry, looked up): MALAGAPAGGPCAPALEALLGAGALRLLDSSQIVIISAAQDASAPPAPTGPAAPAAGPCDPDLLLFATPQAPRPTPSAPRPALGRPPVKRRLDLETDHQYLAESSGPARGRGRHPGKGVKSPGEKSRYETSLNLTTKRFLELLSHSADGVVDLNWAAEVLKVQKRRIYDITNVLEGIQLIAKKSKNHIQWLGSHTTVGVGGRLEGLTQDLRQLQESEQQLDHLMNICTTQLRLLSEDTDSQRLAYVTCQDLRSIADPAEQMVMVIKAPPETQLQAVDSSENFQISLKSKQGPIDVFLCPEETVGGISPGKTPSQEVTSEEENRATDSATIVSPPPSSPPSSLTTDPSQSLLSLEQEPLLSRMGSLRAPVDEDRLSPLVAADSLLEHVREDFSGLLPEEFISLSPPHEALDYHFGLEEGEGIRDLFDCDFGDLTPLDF
Procedure, shortened: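 Multiplexed cis-reporter assay: HepG2, transient transfection, 24 h dosing, mRNA quantitation by labeled RT-PCR and CE.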

[11] = ATG_E_Box_CIS: Attagene CIS-FACTORIAL HepG2 Assay for human Enhancer Box (E-box) (AID 2282936); conditions: HepG2 E-box cis-reporter transcription, actives raise or lower the signal
Procedure, shortened: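 Multiplexed CIS reporter system in transiently transfected HepG2 cells measures native transcription factor activity. Reporter RNA after 24 h exposure is profiled by RT-PCR-capillary electrophoresis.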

[12] = ATG_M_61_CIS: Attagene CIS-FACTORIAL HepG2 Assay for M61 Transcription Factor (Internal Marker) (AID 2282937); conditions: HepG2 Attagene CIS-FACTORIAL M61 internal marker reporter; actives raise or lower the signal
Procedure, shortened: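 Multiplexed reporter mRNA assay, HepG2 human hepatoma cells, 24 h treatment. Signal: FAM-labelled, HpaI-digested RT-PCR fragments by CE. Fit: bidirectional, baseline DMSO.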

[13] = ATG_EGR_CIS: Attagene CIS-FACTORIAL HepG2 Assay for human Early Growth Response 1 (EGR1) (AID 2282938); conditions: HepG2 Attagene CIS-FACTORIAL EGR reporter mRNA; actives raise or lower the signal
Procedure, shortened: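 Multiplexed cis-reporter system in human hepatoma HepG2 cells, transiently transfected. Cells are dosed for 24 h; reporter transcripts are amplified, fluorescently tagged and sized by capillary electrophoresis, with DMSO as negative control.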

[14] = ATG_M_19_CIS: Attagene CIS-FACTORIAL HepG2 Assay for M19 Transcription Factor (Internal Marker) (AID 2282939); conditions: HepG2 Attagene CIS-FACTORIAL M19 internal marker reporter; actives raise or lower the signal
Procedure, shortened: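 Internal marker readout, fitted in both directions against DMSO, from HepG2 cells carrying transfected cis-element reporter constructs; RT-PCR and capillary electrophoresis of reporter mRNA after 24 h exposure.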

[15] = ATG_ERE_CIS: Attagene CIS-FACTORIAL HepG2 Assay for Estrogen Response Element (ERE) (AID 2282940); conditions: HepG2 ERE cis-reporter, Attagene RNA transcript; actives raise or lower the signal
Procedure, shortened: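 After 24 h compound treatment, RNA from transfected HepG2 cells was reverse-transcribed, reporter cDNA PCR-amplified, FAM-labelled, HpaI-cut and resolved by capillary electrophoresis. ERE-driven cis reporter transcripts reflect endogenous factors; gain or loss scored against DMSO.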

[16] = ATG_Ets_CIS: Attagene CIS-FACTORIAL HepG2 Assay for human Erythroblast Transformation Specific (ETS) (AID 2282941); conditions: HepG2 ETS cis-reporter transcription, actives raise or lower the signal
Procedure, shortened: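 Human HepG2 hepatoma cells were transiently transfected with promoter-driven reporter constructs and treated for 24 hours. Reporter transcripts were quantified by RT-PCR with fluorescent primer extension; bidirectional curve fitting used DMSO as reference.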

[17] = molecular target: Hepatocyte nuclear factor 3-beta (Homo sapiens) (UniProt Q9Y261); assay: ATG_FoxA2_CIS: Attagene CIS-FACTORIAL HepG2 Assay for human Forkhead box A2 (FOXA2) (AID 2282942); conditions: HepG2 cis-reporter transcription factor activity, 24 h; actives raise or lower the signal
Hepatocyte nuclear factor 3-beta (Homo sapiens), sequence (Q9Y261 whole entry, looked up): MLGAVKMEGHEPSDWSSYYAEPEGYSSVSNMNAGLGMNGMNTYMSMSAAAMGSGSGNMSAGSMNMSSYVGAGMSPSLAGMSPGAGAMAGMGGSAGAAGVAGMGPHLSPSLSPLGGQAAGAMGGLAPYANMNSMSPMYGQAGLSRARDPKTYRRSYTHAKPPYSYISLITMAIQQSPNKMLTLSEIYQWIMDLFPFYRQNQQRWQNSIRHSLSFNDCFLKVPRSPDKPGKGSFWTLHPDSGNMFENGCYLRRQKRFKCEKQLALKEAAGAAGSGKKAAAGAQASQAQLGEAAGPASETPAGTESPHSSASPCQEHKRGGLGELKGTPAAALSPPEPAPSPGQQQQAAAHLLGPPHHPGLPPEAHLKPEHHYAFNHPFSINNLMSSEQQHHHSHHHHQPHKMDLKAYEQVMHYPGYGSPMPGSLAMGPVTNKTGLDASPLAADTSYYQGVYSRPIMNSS
Procedure, shortened: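 Multiplexed cis-element reporter assay in transiently transfected HepG2. Twenty-four hours post-dosing, RNA was reverse-transcribed, amplified, FAM-labelled, HpaI-digested and separated by CE. Activity gain or loss relative to DMSO.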

[18] = ATG_FoxO_CIS: Attagene CIS-FACTORIAL HepG2 Assay for human Forkhead box O (FoxO) (AID 2282943); conditions: HepG2 Attagene cis-reporter, FoxO element, mRNA; actives raise or lower the signal
Procedure, shortened: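 Values reflect reporter mRNA induction or loss in HepG2 cells 24 h post-dosing, fitted bidirectionally with DMSO as negative control and baseline. Detection used RT-PCR and fluorescence capillary electrophoresis.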

[19] = ATG_GATA_CIS: Attagene CIS-FACTORIAL HepG2 Assay for human GATA Binding Protein (AID 2282944); conditions: HepG2 GATA cis-element reporter, Attagene multiplex mRNA; actives raise or lower the signal
Procedure, shortened: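 Reporter transcripts from a GATA cis-regulated unit, among multiplexed reporters in transfected HepG2 cells, were measured by RT-PCR with capillary electrophoresis after 24 h dosing. Induction or loss scored relative to DMSO.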

[20] = molecular target: Retinoic acid receptor alpha (Homo sapiens) (UniProt P10276); assay: ATG_DR5_RAR_CIS: Attagene CIS-FACTORIAL HepG2 Assay for human Retinoic Acid Receptor Alpha (RARE), DR5 submotif (AID 2282934); conditions: HepG2 Attagene cis-factorial RARE DR5 reporter, mRNA; actives raise or lower the signal
Retinoic acid receptor alpha (Homo sapiens), sequence (P10276 whole entry, looked up): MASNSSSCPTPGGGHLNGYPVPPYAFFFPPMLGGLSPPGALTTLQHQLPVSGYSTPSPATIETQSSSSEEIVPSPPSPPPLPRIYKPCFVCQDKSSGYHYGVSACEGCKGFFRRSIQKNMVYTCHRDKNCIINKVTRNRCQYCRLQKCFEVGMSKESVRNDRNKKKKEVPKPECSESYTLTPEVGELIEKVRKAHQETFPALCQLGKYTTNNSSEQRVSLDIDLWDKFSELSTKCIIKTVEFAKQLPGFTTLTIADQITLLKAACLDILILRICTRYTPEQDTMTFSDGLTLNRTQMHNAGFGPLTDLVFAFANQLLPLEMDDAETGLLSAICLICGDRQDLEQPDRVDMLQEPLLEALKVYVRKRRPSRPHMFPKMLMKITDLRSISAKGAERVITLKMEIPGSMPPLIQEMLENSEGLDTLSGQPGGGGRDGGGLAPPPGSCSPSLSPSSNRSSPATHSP
Procedure, shortened: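 Endpoint fitted in both directions relative to DMSO as negative control. It reflects DR5 cis-element reporter mRNA induction in transiently transfected HepG2 cells, measured 24 h after dosing through RT-PCR and fluorescent capillary electrophoresis.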

Measured: AC50

Cc1cc(NC(=O)C(=O)O)cc(C)c1Oc1ccc(O)c2c1CCC2
active: [5] 156 µM
inactive: [1] | [2] | [3] | [4] | [6] | [7] | [8] | [9] | [10] | [11] | [12] | [13] | [14] | [15] | [16] | [17] | [18] | [19]

CNCc1cc(F)ccc1Oc1ccc(Cl)c(Cl)c1
active: [1] 103 µM
inactive: [2] | [3] | [5] | [6] | [7] | [8] | [9] | [20] | [10] | [11] | [12] | [13] | [14] | [15] | [16] | [17] | [18] | [19]

CC1(C)CC(N=C=O)CC(C)(CN=C=O)C1 (stereo not given)
inactive: [1] | [2] | [3] | [4] | [5] | [6] | [7] | [8] | [9] | [20] | [10] | [11] | [12] | [13] | [14] | [15] | [16] | [17] | [18] | [19]

Cc1oc(-c2ccccc2)nc1CCOc1cccc2c1ccn2CCC(=O)O
active: [5] 19.8 µM | [15] 0.066 µM | [17] 1.86 µM
inactive: [1] | [2] | [3] | [6] | [7] | [8] | [9] | [20] | [10] | [11] | [12] | [13] | [14] | [16] | [18] | [19]

CCOC(=O)C(C)(C)Oc1ccc(Cl)cc1
inactive: [1] | [2] | [3] | [4] | [5] | [6] | [7] | [8] | [9] | [10] | [11] | [12] | [13] | [14] | [15] | [16] | [17] | [18] | [19]

O=[N+]([O-])C(CO)(CO)CO
active: [6] 68.9 µM
inactive: [1] | [2] | [3] | [4] | [5] | [7] | [8] | [9] | [20] | [10] | [11] | [12] | [13] | [14] | [15] | [16] | [17] | [18] | [19]

CC(=O)Oc1ccccc1C(=O)O
active: [7] 61.1 µM
inactive: [1] | [2] | [3] | [5] | [6] | [8] | [9] | [20] | [10] | [11] | [12] | [13] | [14] | [15] | [16] | [17] | [18] | [19]
